ALOX12 inh – inhibitors of human 12S-lipoxygenase ALOX12 | hit rate 1.1% among 580,000 | P18054 | purified 12hLO, xylenol orange hydroperoxide absorbance | Potency, µM (doses to about 108 µM), without a hit: top-dose activity change, negative = inhibition, most hits filed as inhibitors; also: % is scaled to controls: 0 for no effect and ±100 for the full control effect
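Purified human 12hLO (150 nM final) in 25 mM Hepes, 0.01% Triton X-100, pH 7.0 was preincubated 15 min at room temperature with compound. Then 40 uM arachidonic acid was added, 30 min. Hydroperoxide was read by Fe-XO absorbance ratio 573/405 nm.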
Glioma ERSR ind – ER stress response induction in glioma; U87-MG GRP78 promoter luciferase reporter, 16 h; Potency, µM, without a hit: at the highest dose activation, actives largely listed as activators; hit rate 0.02% among 420,000; also: series mostly up to about 76 µM; % of control where 0% means no effect; nearly all actives have a fitted effect of over 35% in size
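ERSR induction read as luciferase luminescence (Bright-Glo, 10 min at room temperature) in stably transfected human U87-MG glioma cells exposed to compounds for 16 h, using GRP78 as sensor.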
VDR inh – inhibitors of human vitamin D receptor. VDR-SRC2-3 peptide fluorescence polarization, 2 h. AID 504847. hit rate 0.93% among 400,000. Potency, µM, for the others: max response, negative = inhibition, actives largely listed as inhibitors. P11473; also: % is scaled to controls: 0 for no effect and ±100 for the full control effect
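Compounds are added to VDR with labelled SRC2-3 coactivator peptide and held 2 h at room temperature. Inhibition of the VDR–peptide interaction is then read as a change in fluorescence polarization.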
G9a block – blocks human histone lysine methyltransferase G9a; Q96KQ7; AID 504332; hit rate 8.8% among 350,000; Potency, µM (doses to about 102 µM), inactives show top-dose activity, negative = inhibition, hits mostly inhibitors; G9a H3K9 monomethylation, AlphaScreen, 2 h; also: % is scaled to controls: 0 for no effect and ±100 for the full control effect; nearly all actives have a fitted effect of over 75% in size
Target sequence (Q96KQ7 913-1193 limits assumed): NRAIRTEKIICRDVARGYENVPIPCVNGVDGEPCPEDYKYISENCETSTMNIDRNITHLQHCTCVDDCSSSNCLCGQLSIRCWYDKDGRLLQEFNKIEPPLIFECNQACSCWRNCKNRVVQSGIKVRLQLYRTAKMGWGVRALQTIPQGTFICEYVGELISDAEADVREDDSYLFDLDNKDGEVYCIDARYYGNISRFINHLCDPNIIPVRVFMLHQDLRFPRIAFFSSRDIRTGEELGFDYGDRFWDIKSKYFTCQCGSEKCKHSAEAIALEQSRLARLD
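Quantitative HTS format: methyltransferase activity on a biotin-tagged H3K9 peptide is measured by AlphaScreen, using a rabbit anti-monomethyl-H3K9 antibody with streptavidin donor and anti-IgG acceptor beads. Final levels are 20 nM enzyme, 500 nM peptide, 20 uM SAM; 2 h RT.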
Sfp inh – Sfp phosphopantetheinyl transferase inhibition; Q9F4F7; Biochemical Sfp PPTase activity, qHTS; Potency, µM, for the others: largest response in the series, negative = inhibition, usual class: inhibitors; hit rate 3.5% among 310,000;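 also: the enzyme is Sfp with the accession as filed and its product quenches rhodamine fluorescence; 0% = enzyme reaction without inhibitor and -100% = no enzyme wells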
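Buffer: 50 mM Hepes-Na pH 7.6, 10 mM MgCl2, 0.01% Nonidet P-40, 0.01% BSA. Enzyme 15 nM, pre-exposed to compound 15 min; substrates then added and fluorescence change tracked over 30 min.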
Starred values were filed as active, the others as inactive; ! = a repeat was not active; [ ] = another dose, or the depositor's remark. Shown is part of a subset that was picked to be rich in hits. Calls follow the shape of the dose curve; as a rule, active = well fitted curve in the direction sought with a large enough effect; inconclusive = small, poorly fitted or top-dose-only effect, or another doubt; inactive = no such curve, though single readings can be large; an effect the other way counts as inactive or inconclusive. Potency is read from the fitted curve at half-maximal effect.

Screening COc1cccc(C2=NN(C(=O)c3ccco3)C(c3ccco3)C2)c1 (configuration not stated) returned ALOX12 inh -17%, Glioma ERSR ind 1%, VDR inh -24%, G9a block 45µM* and Sfp inh 50µM*.
CSc1ccc(CN(C)C(=O)Cn2c(=O)n(C)c3ccccc32)cc1 was read as ALOX12 inh 23%.
Screening COc1ccccc1COCC(O)CNCC1(N2CCCCC2)CCCCC1 (configuration not stated) returned ALOX12 inh inconclusive, Glioma ERSR ind -5%, VDR inh 2%, G9a block 4.5µM* and Sfp inh -22%.
Screening CN(C)c1oc(-c2ccccc2[N+](=O)[O-])nc1C#N returned ALOX12 inh 7%, Glioma ERSR ind -1%, VDR inh 32µM*, G9a block 7.1µM* and Sfp inh 10µM*.
CC(C)c1ccccc1NC(=S)NC(=O)C1CCCCC1 was read as ALOX12 inh 16µM*, Glioma ERSR ind -3% and VDR inh -12%.
CCc1ccc(CNc2ccc3c(c2)ncn3CC)cc1 was read as ALOX12 inh -3%, Glioma ERSR ind 2%, VDR inh 8%, G9a block 11µM* and Sfp inh -2%.
`O=C(CN1CCN(c2ccc(F)cc2)CC1)c1cccs1` gave ALOX12 inh -23%, Glioma ERSR ind 1%, VDR inh -13%, G9a block 16µM* and Sfp inh -8%.
O=C(N/N=C/c1ccc(Cl)cc1Cl)c1ccc2nc[nH]c2c1 was read as ALOX12 inh 3%, Glioma ERSR ind -1%, VDR inh -3%, G9a block 71µM* and Sfp inh -18%.
For Cc1cccc(Nc2ccc(S(=O)(=O)N3CCOCC3)cc2[N+](=O)[O-])c1 the results were ALOX12 inh inconclusive, Glioma ERSR ind -1%, VDR inh 8% and G9a block inconclusive.
`COc1ccc(CN2CCN(CCSc3ccc(C)cc3)CC2)c(OC)c1OC` gave ALOX12 inh inconclusive, Glioma ERSR ind -1%, VDR inh 10%, G9a block 8.9µM* and Sfp inh inconclusive.
`Cc1ccc(C2Cn3cnc(C(=O)N4CCC(C(=O)NCc5ccccc5)CC4)c3CO2)cc1` (configuration not stated) gave ALOX12 inh 59%.
`CN(C)CCCn1c(=S)[nH]c2sc3c(c2c1=O)CCCC3` gave ALOX12 inh 14µM*, Glioma ERSR ind 4%, VDR inh inconclusive, G9a block 7.9µM* and Sfp inh 79µM*.
For COc1ccc(NC(=O)c2cc(-c3ccco3)nc3ccccc23)cc1 the results were ALOX12 inh inconclusive, Glioma ERSR ind -6% and VDR inh 10%.
Screening COc1ccc(-c2csc(N3CCN(C(=O)c4ccco4)CC3)n2)cc1 returned ALOX12 inh -8%, Glioma ERSR ind -6%, VDR inh 8%, G9a block 45µM* and Sfp inh -11%.
COc1ccc(-c2nnc3ccc(SC)nn23)cc1 was read as ALOX12 inh 1%, Glioma ERSR ind -1%, VDR inh -2%, G9a block -1% and Sfp inh -3%.
Cc1ccc(NC(=O)c2ccc(N3CC4CC(C3)[C@H]3CCCC(=O)N3C4)nc2)c(C)c1 (some centres not stated) was read as ALOX12 inh -11%.
For Cn1ncc(N=Cc2c(O)ccc3ccccc23)c1C(=O)Nc1cccc(Cl)c1 the results were ALOX12 inh -15%, Glioma ERSR ind 0%, VDR inh 13%, G9a block 7.9µM* and Sfp inh inconclusive.
O=C(CCc1c[nH]c2ccccc12)OCc1cccc([N+](=O)[O-])c1 was read as ALOX12 inh -2%, Glioma ERSR ind -1%, VDR inh 0%, G9a block 40µM* and Sfp inh 4%.
Cc1ncsc1CN1CCC[C@H]1C(=O)N1CCCCCCNC(=O)CC1 was read as ALOX12 inh 121%.
For Nc1nccnc1C(=O)NCc1cccnc1-n1cncn1 the results were ALOX12 inh -35%.
For COC(=O)[C@@H]1Cc2c([nH]c3ccccc23)[C@@H]2C[C@@H](NCCCn3ccnc3)C[C@@H](c3ccc(F)c(F)c3)N12 the results were ALOX12 inh 104%.
Screening Oc1c(CN2CCCC(C(F)(F)F)C2)cc(Cl)c2ccccc12 (configuration not stated) returned ALOX12 inh 16µM*, Glioma ERSR ind inconclusive, VDR inh inconclusive, G9a block 40µM* and Sfp inh -12%.
O=c1cc(-c2ccccc2)oc2cc(O)ccc12 was read as ALOX12 inh 3%, Glioma ERSR ind 1%, VDR inh -4% and Sfp inh -21%.
COc1ccc(NC(=O)CSC2=C(C#N)C(c3ccco3)C3=C(CCCC3=O)N2)c(OC)c1 (configuration not stated) was read as ALOX12 inh 18µM*, Glioma ERSR ind -2%, VDR inh 2%, G9a block 45µM* and Sfp inh inconclusive.
For Cc1nc2nc(SCC(=O)N3CCOCC3)nn2c(C)c1Cc1c(F)cccc1Cl the results were ALOX12 inh 1%, Glioma ERSR ind -3%, VDR inh -2%, G9a block 22µM* and Sfp inh inconclusive.
Screening CC(=O)c1n[nH]nc1Nc1nc(C)cc(C)n1 returned ALOX12 inh inconclusive, Glioma ERSR ind -4%, VDR inh -2%, G9a block inconclusive and Sfp inh 28µM*.
O=C(COc1cccc(F)c1)Nc1cccc2cccnc12 was read as ALOX12 inh 14%.
For O=[N+]([O-])c1ccc(CNC2CCCc3ccccc32)cc1 (configuration not stated) the results were ALOX12 inh inconclusive, Glioma ERSR ind -2%, VDR inh -5% and Sfp inh 63µM*.
For COc1ccc(-c2cc(C(=O)N3CCCC(C(F)(F)F)C3)c3ccccc3n2)cc1 (configuration not stated) the results were ALOX12 inh -26%, Glioma ERSR ind -1%, VDR inh 6% and G9a block 3%[12.7 µM].
For O=C(CSc1n[nH]c(=O)[nH]c1=O)N/N=C/c1ccccc1O the results were ALOX12 inh 15%, Glioma ERSR ind 1%, VDR inh 9%, G9a block 15%[59 µM] and Sfp inh 31%.
`COc1cccc(C2CN(c3ccc(F)cc3F)N=C2c2cccs2)c1OC` (configuration not stated) gave ALOX12 inh inconclusive, Glioma ERSR ind 0%, VDR inh -3%, G9a block 215%[59 µM] and Sfp inh 13%.
Screening Cc1ccc2nc(Cl)c(/C=N/Nc3ccc(C(=O)O)cc3)cc2c1 returned ALOX12 inh inconclusive, Glioma ERSR ind -8%, VDR inh -22%, G9a block 50µM* and Sfp inh -22%.
`Cc1oc(C(=O)O)cc1CSCc1ccoc1C(=O)O` gave ALOX12 inh 19%, Glioma ERSR ind -1%, VDR inh -7%, G9a block 45µM* and Sfp inh -4%.
O=C(CSc1nc2ccccc2o1)Nc1nc2ccc(Br)cc2s1 was read as ALOX12 inh 74%, Glioma ERSR ind -1%, VDR inh -5%, G9a block 45µM* and Sfp inh 13%.
